From the supplement of paper PMC12632987

B1: GBRAPL2_128_7299 (protein)
chain: MKLVEIDITIENKEEAELVKKILEEIAKKGSEEVKKLADAAKDLAETLAEEGYGEKGTVVDILSDEDAEELKKLYEELAEKYGKEKVEKRIKLEVDDIPP
B2: GBRAPL2_151_7306 (protein)
chain: SKKEKAIELLKEAAKTAEEAVKKLSEEQELEKTELELIAGGLEALAILVEETDDEEKIKKLVKEAAELVEDAAKLAEELGLEEEAKKLKELAKELKKLAE
B3: GBRAPL2_128_7292 (protein)
chain: MKLVEIDLDIKNEEEYELAKKVLTELARESSPAVADLANAALDMVEEAKKDGFKDKYVVADVLSPEDAAELEALFNRLAERYGAEKVRKVIQLEVSDIPP
B4: GBRAPL2_128_7298 (protein)
chain: MKLVEIDIDIENEEEAKLVLEILDEIAKRGSPEVKKLADAAKDLAESLAESGYGEKGTVVDILSEEDAEELKKLYEELAKEYGEEKVKKRIKLEVDDIPP
B5: GBRAPL2_151_7316 (protein)
chain: EWKEEALKALEEGAKAVEEFAKSLPESEELERTELELLAGGLDAYKALIEETDDEEEIRRLLKEAAELVEDAAEIAKKLGREEAAKKLEKIAKKLKELAE
B6: GBRAPL2_151_7312 (protein)
chain: SLKEKAVEKLKEAAELVEEAAKALPESQELERTELELIAGGMDADAILIEETEDEEEIKKIIKESAERVEDAAKIAKKLGLEELAKKLEEKAKELKKLAE
B7: GBRAPL2_128_7296 (protein)
chain: MKIVEIDIDVENEEEAELVLEILEEISKKSSPEVKKLMDAAKDMVESLKEDGYDEKATVVDILSEEDAKELEELYKEEAKKYGEEKVKKIIKLEIDEIPP
B8: GBRAPL2_151_7320 (protein)
chain: EELEELERRARELLEELEELVKELEEKKPEHSTEVETLVGGAEADLLLAEEAEDPEEKRRFLLEAAKLIRDAFELIAKILGSERAKELAEEAKELAKELE
B9: GBRAPL2_151_7302 (protein)
chain: SWKEKIIKALEEAAKIAEEAVEKLSESQELEKTEFELIAGGLDALRALIEETDDEEEIRRLARRAAELTKDGAEIAKKLGLEEEAEKFEKRAKELEELAE
B10: GBRAPL2_151_7315 (protein)
chain: SWKEEALKALEEAAEAIEEAAKKLPPEHELERTELELLAGGMDAYKALIEETDDEEEIKRLLKEAAELVKEAAEIMKKLGFEEEAKKLEKIAKELEKLAK
B11: GBRAPL2_151_7317 (protein)
chain: SELEKLLKELKALAEELWKLAEELAKKDPSVATEVETLVGGVEADIILAEEEEDPEEKRKHLLEAAKLAKDAAELIAEVLKSEKAKKLAEKAKKLAEKLK
B12: GBRAPL2_151_7313 (protein)
chain: GWKEEALKALKEAAEAIEKAAEALPPEHELERTELELLAGGMDAYRALVEETDDREEIKRLLKDAAELVKDAAEIMEKLGKEEAAKKLKKIAEKLKKLAE
B13: GBRAPL2_151_7303 (protein)
chain: GWKEEAIKALEEAAKAAEEAAKALSPEHELERTELELLAGGFEADAILIEETDDEEEIKRLVKEAAEMAKDAAKLAKKLGLEKEAKKLEKIAEKLKKLAE
B14: GBRAPL2_151_7314 (protein)
chain: SWKEEALKALEKGAKAIEEFAKSLPEEHELERTEAELLAGGMEAYRALIEETDDEEEIKRLLKEAAELVKDAAEIAKELGFEKEAKELEKIAKELEKLAK
B15: GBRAPL2_151_7307 (protein)
chain: SRKEEAIRLLEEAARTAEEAVEALPESKELEKTELELLAGGLDALAILVEEEDDEEKVRELVKEGAELTEDAARLARELGLEEQARRLEELSRRLKELAE
B16: GBRAPL2_128_7290 (protein)
chain: MKLVTIDVTIKNEEEYNLAVKVLKELAEKGSPKVADLADAARDMVEEAKKEGYNENVSVADILSEEDAEELKKLYEELAKKYGEEKVKSIIKLTIDDIPP
B17: GBRAPL2_151_7300 (protein)
chain: EWKEEAIKALEEAAKIAEEAVEKLDESQELEKTEFELIAGGLDALKALIEETDDEEKIREYVKRGAELVKDAAKIAKELGLEEEAKKFEKLAKKLEELSK
B18: GBRAPL2_151_7311 (protein)
chain: DLKEKAVKALEEAAKALEELAEKLSEEQELEKTEIELLAGGMDAYAILVEETEDEEEIKRIVKDAAELVEDAAKIAKELGLEEDAKKLKEIAKKLKELAK
B19: GBRAPL2_151_7301 (protein)
chain: SWKEEAIKALEEAAKIAEEAVEKLSEEQELEKTEFELIAGGMDALKALIEETDDEELIKKYVERGAELVKDAAEIAKELGLEELAKKFEKLAKELEKLSK
B20: GBRAPL2_128_7294 (protein)
chain: MKIVEIDLDIKNEEEANLAKEILKEIAAKSSEKVKDLMDAAIDMVESLEEDGYDEKATVVDVLSEEDAEELKKLYEEEAKKYGEEKVNKIIKLEISDIPP
B21: GBRAPL2_151_7319 (protein)
chain: GELEELEKKLKELIKKLEKLLEKLKKEKPEYETEVSTLLGGAEADLLLAEEAEDPEEKRRFLAEAAELAADAFKLIAEVLGSEEAKKLAEEAKKLLEKLK
B22: GBRAPL2_151_7321 (protein)
chain: SELEKLKKEAEKLLEELEKLVKELEKKKPEKSTEVETLLGGAEADLILAEEAEDPEEKRRFLLEAAELLADAFKLIAKVLGSEKAKKLAKEAEELAKKLA
B23: GBRAPL2_151_7308 (protein)
chain: SEKEKAIELLKKAAEAAEEAIKALSEDQELEKTEFELIAGGLEALAILIEEEDDEEKIKELVKRGAELVKDAAELAKKLGLEEQAKKLKEIAKELEKLSK
B24: GBRAPL2_128_7293 (protein)
chain: MKIVEVDIEIKNEEEAEKVKAAFDEIAERGSPAVAKLADAAKDMAESLLEDGFDEKGTVVDVLSDEDAAELRELYEELAKEYGEEFMNENIKLTIDDIPP
B25: GBRAPL2_151_7310 (protein)
chain: ELKEKVVKALKEAAKALEELAELLSPEHELEKTEIELIAGGMDAYAALVEETEDEEKIKEITKEAAELVEDAAKIAKELGLEEQAKKLEEIAKKLKELAA
B26: GBRAPL2_151_7309 (protein)
chain: KLKEEVIEALERAAEAVEKAAEKLSPEQELERTELELIAGGMEAYAALVEETEDEEKIKEITRRAAEMVRDAAEIAKELGLEEEAKELEEIAKELEELAA
B27: GBRAPL2_128_7295 (protein)
chain: MKIVEIDIDIKNEEEAELVKEIFKEIAEKSSPEIKKLMDAAIDMVESLKEDGYDEKGTVVDILSKEDAEELKKLYEEEAEKYGKEKVEKIIKLEISDIPP
B28: GBRAPL2_128_7297 (protein)
chain: MKLVEIDIDINNEEEAKLVIEVLEEIAKEGSEEVKKLAEAAKDLAESLAEEGYGEKGTVVDILSEEDAKELKELYEKLSKKYGKEKIEKRIKLEVDDIPP
B29: GBRAPL2_151_7304 (protein)
chain: GWKEEAIKALEKAAKAAEEAAAALPESQELERTELELLAGGFEADAILIEETDDEEEIKRLVKEAAERAEDAAKLAKKLGLEEQAKKLEKIAKELKKLAK
B30: GBRAPL2_151_7318 (protein)
chain: EELEELLKRLKKLAEKLAKLAEELAKEDPEHATEVETLVGGVEADIILAEEEEDEEEKRRHLLRAAELAADAAKLIAEVLKKEEAKKLAEEAKELAEKLK
B31: GBRAPL2_128_7291 (protein)
chain: MKLVEISVKVENEEEYELAKKVLSDIAEKSSPEVAKLADAARDMLEENKEEGYNVGVTVADILSEEQAEELRKLFEEVAKEYGKEKVEKIIELTVDDLPP
B32: GBRAPL2_151_7305 (protein)
chain: SEKEKAIELLEEAAKAAEEAIKKLSEEQELAKTEFELIAGGLEALAILVEETDDEEEIKRLIKEAAELTEDAAKLAEELGLEEEAKKLKEISKELKKLAE

Biological target: GABARAPL2, P60520
Test: median log2 fold change of GCK-ALFA target abundance (FLAG IP / Myc IP barcode read proportion) (log2 ratio); each designed protein is fused to an ALFA-tag nanobody in HEK293 cells to bring the named protein to FLAG-tagged glucokinase (GCK); Myc marks an untargeted standard; higher = target protein stabilised (more abundant)
Conditions: target protein: 3xFLAG-MCP-GCK-ALFA reporter; HEK293 landing pad (RPLP)
Summary of the method: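 Binders fused to an ALFA nanobody were recombined as a library into HEK293 landing-pad cells, which were induced with 2 μg mL^−1 doxycycline and then transfected to express a FLAG-tagged target and a Myc-tagged standard. After 48 h, circular RNA barcodes recovered by anti-FLAG and anti-Myc immunoprecipitation of lysates were reverse transcribed, amplified and sequenced. Each binder's target abundance is the median log2 ratio of FLAG to Myc barcode read proportions, from barcodes present at ≥10^−7 in both replicates, binders carrying ≥3 barcodes per replicate, a 10^−6 pseudocount and pooled replicates.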

Chain of GABARAPL2, P60520 (P60520 whole entry, the tested form may be a part): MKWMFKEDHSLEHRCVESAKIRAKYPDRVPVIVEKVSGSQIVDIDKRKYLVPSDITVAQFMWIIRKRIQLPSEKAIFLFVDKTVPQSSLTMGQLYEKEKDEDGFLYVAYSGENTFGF

Binder	median log2 fold change
B1	-0.468
B2	0.123
B3	-0.166
B4	-0.397
B5	0.266
B6	0.307
B7	-0.305
B8	0.183
B9	0.2
B10	-0.126
B11	0.0623
B12	-0.0822
B13	0.179
B14	0.164
B15	-0.403
B16	-0.128

Binder	median log2 fold change
B17	0.271
B18	-0.0443
B19	0.0733
B20	0.042
B21	0.141
B22	0.168
B23	0.202
B24	-0.421
B25	0.111
B26	0.0437
B27	-0.663
B28	-0.194
B29	0.0343
B30	0.242
B31	0.0557
B32	-0.356
